High-throughput results as filed in PubChem.
M4 antag = antagonists of human muscarinic M4 receptor (CHRM4); P08173; CHO-hM4 cells, ACh EC80, Fluo-8 calcium fluorescence; inhibition, % at 3 µM; 0.73% of 360,000 active; AID 624125;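 active = inhibition above its plate's cutoff, the mean inhibition of sample wells plus 3 SD, cut at about 27% in these data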
Target sequence (P08173 whole entry, looked up): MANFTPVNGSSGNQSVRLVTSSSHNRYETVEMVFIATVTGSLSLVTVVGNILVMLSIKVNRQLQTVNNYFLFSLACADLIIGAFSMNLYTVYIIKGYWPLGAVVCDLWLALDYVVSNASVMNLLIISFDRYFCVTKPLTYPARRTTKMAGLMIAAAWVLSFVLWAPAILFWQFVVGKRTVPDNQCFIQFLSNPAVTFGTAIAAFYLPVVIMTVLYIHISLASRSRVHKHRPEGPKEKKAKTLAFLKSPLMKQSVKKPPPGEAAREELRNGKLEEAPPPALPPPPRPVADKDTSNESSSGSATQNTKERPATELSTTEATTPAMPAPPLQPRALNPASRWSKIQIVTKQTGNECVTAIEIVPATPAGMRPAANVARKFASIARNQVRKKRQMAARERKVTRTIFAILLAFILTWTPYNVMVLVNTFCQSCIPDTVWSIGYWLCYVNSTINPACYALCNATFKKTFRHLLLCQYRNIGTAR
CHRM4 PAM = CHRM4 positive allosteric modulation; activation, % at 3 µM; 0.4% of 360,000 active; CHO-K1 hM4/Gqi5, Fluo-8 calcium fluorescence, ACh EC20; 0% = ACh EC20, 100% = maximal ACh; P08173;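 active = activation above its plate's cutoff, the mean activation of sample wells plus 3 SD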
M1 PAM parental = counter-screen for M1 PAMs: effect in parental CHO-K1 cells; activation, % at 3 µM; ATP EC20, Fluo-8 calcium fluorescence; 0% at ATP EC20, 100% at ATP max; 0.02% of 360,000 active; AID 602247;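 active = activation above the run cutoff, the mean activation of all test compounds plus 3 SD, cut at about 40% in these data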;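 note: peak over basal fluorescence ratio in a 140 s read after ATP addition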
M4 ag = CHRM4 agonism in calcium assay; P08173; 0.14% of 360,000 active; CHO-K1 hM4/Gqi5, Fluo-8 calcium fluorescence; vehicle 0%, full acetylcholine response 100%; activation, % at 3 µM;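 active = activation above the run mean over all test wells plus 3 SD, cut at about 32% in these data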;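 note: peak over basal fluorescence ratio per well then scaled between controls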
CHO-K1 Ca ag = M1 agonist counterscreen hit in parental CHO-K1 cells. Fluo-8 calcium fluorescence; scaled to maximal ATP response, vehicle zero. activation, % at 3 µM. 0.48% of 360,000 active. AID 602248; in the data active = activation above about 15%;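 note: untransfected CHO-K1 host cells lacking M1 receptor as counterscreen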
CHO-K1 Ca antag = M1 antagonist counterscreen hit in parental CHO-K1 cells; ATP-induced calcium, Fluo-8 fluorescence; inhibition, % at 3 µM; 0.6% of 360,000 active;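 active = inhibition above a per-plate cutoff, the plate's mean sample inhibition plus 3 SD, cut at about 24% in these data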
A number is an active result; 0 = inactive. Sampled rows, rich in hits. Any-hit rate of the full collection: about 2%.

SMILES	M4 antag	CHRM4 PAM	M1 PAM parental	M4 ag	CHO-K1 Ca ag	CHO-K1 Ca antag
Clc1ccc(CN2CCc3c([nH]c4ccccc34)C2)cc1Cl	0	0	0	0	0	0
COc1ccc(N=C2S/C(=C\c3ccc(OCC(=O)O)cc3)C(=O)N2CCc2c[nH]c3ccccc23)cc1	0	0	0	0	0	0
CCCN(C(=O)C1CCCN(c2ncnc3c2nc2n3CCCCC2)C1)c1ccc(F)cc1 (centres undefined)	0	0	0	0	0	0
Cc1ccc(NC(=O)CNc2cc(S(=O)(=O)N3CCOCC3)ccc2N2CCOCC2)cc1S(=O)(=O)N(C)C	0	0	0	0	0	0
OC1CC2CCC(C1)N2CCCN1c2ccccc2Sc2ccc(Cl)cc21 (centres undefined)	37	0	0	0	0	0
CN(CCOc1ccc(Cl)cc1)C(=O)c1cc(-c2ccco2)nc2ccccc12	0	0	0	0	0	24
Cn1c2ccccc2c(=O)c2c(=O)n(C3CCCCC3)c(-c3ccco3)nc21	0	0	0	0	24.3	0
CC(C(=O)Nc1ccon1)N1C(=O)c2ccccc2S1(=O)=O (centres undefined)	0	0	0	0	0	0
CCN(CC)S(=O)(=O)c1ccc(-c2csc(C)n2)cc1	0	0	0	0	0	0
C(=C\c1ccccc1)/CN1CCN(C(c2ccccc2)c2nnnn2-c2ccc3c(c2)OCCO3)CC1 (centres undefined)	31.8	0	0	0	0	0
CCCCOC(=O)Nc1ccc2c(C)cc(=O)oc2c1	0	29.6	0	0	0	0
COc1cccc(/C=N/Nc2snc(SC)c2C#N)c1O	0	0	0	35.3	16.9	0
Cc1cc(C(=O)OCC(=O)Nc2c(Cl)cccc2C(F)(F)F)c(C)o1	0	0	0	0	0	0
CC(C)NC(=O)c1ccc(N(Cc2ccc(Cl)cc2)S(C)(=O)=O)cc1	0	0	0	0	0	0
COc1ccc(NC(=O)c2ccc(COc3ccccc3)o2)c(OC)c1	0	0	42.3	0	0	0
Cc1onc(-c2c(Cl)cccc2Cl)c1C(=O)N1CCc2ccccc2C1	32.0	0	0	0	0	0
COC(=O)c1ccc(-n2c(C)cc(C(=O)CSc3cccc[n+]3[O-])c2C)cc1	0	0	0	0	16.1	0
O=C(Nc1ccccc1)c1ccccc1NS(=O)(=O)c1ccc(Cl)s1	0	0	0	0	0	0
COc1ccc(OCC(=O)Nc2ccc(OC)c(S(=O)(=O)N3CCCCC3)c2)cc1	0	0	0	0	0	0
O=C(NC1CCCCC1)C(c1ccccc1)N1CCCC1 (centres undefined)	46.1	0	0	0	0	0
CS(=O)(=O)Nc1ccc(C2=NN(C(=O)CCCC(=O)O)C(c3cccs3)C2)cc1 (centres undefined)	0	0	0	0	0	0
CSc1ccc(CN2CCc3c([nH]c4ccccc34)C2)cc1	0	0	0	0	15.3	0
O=C(Cc1ccccc1)N1CCc2[nH]nc(-c3ccccc3)c2C1	0	18	0	0	0	0
CCCNC(=O)C1CCC(CNS(=O)(=O)c2cccc3nsnc23)CC1 (centres undefined)	0	16	0	0	0	0
COC(C#CCCN(C)C)(c1ccccc1)c1ccccc1	35	0	0	0	0	0
SMILES	M4 antag	CHRM4 PAM	M1 PAM parental	M4 ag	CHO-K1 Ca ag	CHO-K1 Ca antag
O=C1c2ccccc2NC(c2ccc(O)cc2)N1c1ccccc1 (centres undefined)	0	0	0	0	0	0
O=C(Nc1ccncc1)c1ccccc1F	0	0	0	0	0	0
CN1CC[C@@H]2C(=O)N3CCc4ccc(Br)cc4[C@@H]3C[C@@H]21	0	0	0	0	0	0
O=C(/C=C/c1ccccc1)Nc1cccc(C(=O)NC2CC2)c1	0	0	0	0	0	0
O=C(NCCc1ccccc1)c1ccc2c(c1)S(=O)(=O)c1ccccc1C2=O	0	0	0	0	0	0
Cc1onc(-c2ccccc2Cl)c1C(=O)N1CCOC12CCCCC2	0	19.0	0	0	0	0
Cn1c(/C(C#N)=C/c2cccc(O)c2)nc2ccccc21	0	0	0	0	0	0
Cc1ccc(S(=O)(=O)N2CCC(C(N)=O)CC2)cc1C(=O)NC1CCCCC1	0	21	0	0	0	0
O=C1NC(c2cccnc2)C(C(=O)c2cccs2)C(O)(C(F)(F)F)N1 (centres undefined)	0	0	0	0	0	0
CC(=O)c1c(C)[nH]c(C(=O)CN2C(=O)NC(C)(c3ccc(C)cc3)C2=O)c1C (centres undefined)	0	0	0	36	0	0
O=C(Nc1cccnc1Cl)c1cccc(S(=O)(=O)N2CCOCC2)c1	0	0	0	0	0	0
CCOc1ccc(N(CC(=O)Nc2ccccc2OC)S(=O)(=O)c2ccccc2)cc1	0	0	0	0	18	0
CCCC(c1nnnn1Cc1ccco1)N1CCN(C(=O)c2ccco2)CC1 (centres undefined)	0	20	0	0	0	0
CCOC(=O)C1CCN(CCC(=O)Nc2cc(C)ccc2C)CC1	0	0	0	0	16	0
CC(C)Oc1cccc(-c2cc(C(=O)N3CCN(c4ncccn4)CC3)c3ccccc3n2)c1	34	0	0	0	0	0
COCOc1ccc(/C=C/C(=O)c2c(OCOC)cc(OCOC)c(CC=C(C)C)c2O)cc1OCOC	0	0	0	0	0	29
O=C(O)CSc1cc(C(=O)c2ccccc2O)cn2c(=O)c3c4c(sc3nc12)CCCC4	0	33	0	0	0	0
Oc1cc(-c2cccnc2)cc2cccnc12	0	0	0	0	0	72
COc1ccc(C(=O)C2CCCN(Cc3cn(C)nc3-c3ccccc3)C2)cc1F (centres undefined)	40	0	0	82	0	0
Cc1cc2cc3c(cc2nc1SCC(=O)OC(C)C)OCO3	0	23.6	0	0	0	0
COCOc1ccc(/C=C/C(=O)c2c(O)cc(OCOC)cc2OCOC)cc1	0	0	0	0	0	0
Cc1cc(C)c2cc(CN(CCO)C(=O)Nc3ccc(F)cc3)c(=O)[nH]c2c1	0	0	0	0	0	26
CCCc1nnc(NC(=O)Cn2c(=O)oc3ccccc32)s1	0	0	0	0	0	0
COc1ccc(NC(=O)Nc2cc(C)cc(C)c2)cn1	0	0	0	0	0	0
Cc1ccc(NC(=O)c2ccccc2NS(=O)(=O)c2ccc(Cl)s2)cc1	0	0	0	0	0	25
CC(/C=N/n1c(-c2ccc(Cl)cc2)n[nH]c1=S)=C\c1ccco1	0	0	0	0	0	0
